ChEMBL document CHEMBL4513216, “Probing the Open Global Health Chemical Diversity Library for Multistage-Active Starting Points for Next-Generation Antimalarials” (ACS Infect Dis, 2020)
Out of some 69,000 compounds screened, about 8,600 (12%) showed an effect of 50% or more. What follows is part of a selection rich in strong results, with near analogues and random picks from the rest.

These compounds were tested on Plasmodium berghei (assay: Screen against P. berghei liver stage (PbLuc), transformed with Luciferase, at 10uM). Settings: tested at 10 uM.
Format: functional, HepG2

Row | Compound | INHIBITION
1 | Cn1cc(-c2csc(N3CCCCCC3)n2)cn1 | 79.8%
2 | Cc1noc(C)c1C(=O)N1CCCC(c2c(C)c(=O)nc3n2CCC3)C1 (stereo not drawn) | 55.6%
3 | Cc1ccc(CC2CCCN2CC(=O)NCc2ccccn2)cc1 (stereo not drawn) | 28.4%
4 | Cc1cccn2c(CNC(C)CCc3ccc(O)cc3)cnc12 (stereo not drawn) | 65.8%
5 | COc1nc2c(cc1C(=O)NC(C)Cc1cnccn1)CCC2 (stereo not drawn) | -40.5%
6 | CC(=O)NC1CCN(c2cc(C3CCNCC3)ccn2)CC1 | 20.2%
7 | O=C1CC2(CCNCC2)C(=O)N1Cc1ccc(F)cc1 | 16.1%
8 | Cc1ccc(CN[C@@H]2COC[C@H]2c2ccc(F)cc2)cc1C | 49%
9 | Cc1cc(C)n(CCC(=O)N2CCC(Nc3cccnn3)CC2)n1 | -16.75%
10 | O=C(c1ccccn1)N(CCO)Cc1cc(Br)ccc1F | -0.759%
11 | CC(NC(=O)CSCC(N)=O)c1ccccc1Oc1ccccc1 (stereo not drawn) | 71.4%
12 | CCCn1nc2c(cc1=O)CN(Cc1nc(C)c(C)o1)CC2 | 14.1%
13 | CN1CCC(N(CCc2ccccc2)C(=O)c2ccoc2)CC1 | 32.8%
14 | CC(C)n1nnnc1-c1ccc(NC(=O)C(C)(C)C#N)cc1F | 6.09%
15 | CN1CCC2(CCCN(C(=O)c3cncn3C)C2)CC1 | 29%
16 | CC(C)(C)n1ncc2c1NC(=O)CC2c1ccc(C(=O)O)cc1 (stereo not drawn) | -12.2%
17 | Cn1cc(CN2CCc3ncnc(N4CCOCC4)c3CC2)cn1 | 5.36%
18 | COCc1cccc(S(=O)(=O)N2CCSCC2)c1 | 40%
19 | COc1cccc(CNC(C)Cn2cccn2)c1OC (stereo not drawn) | 20.9%
20 | Cc1[nH]c2cc(C3CCN(C(=O)c4ccccn4)CC3)nn2c(=O)c1C | 29.55%

Row | Compound | INHIBITION
21 | Cc1cc(C)nc(N2CCC(c3cccc(CCC(=O)O)n3)CC2)n1 | 4.13%
22 | Cc1c(NC(C)C(C)C)cccc1C(=O)NCc1ccnn1C (stereo not drawn) | 62.7%
23 | Cc1cc(C)n(NC(=O)c2ccccc2F)c(=O)c1 | 47.1%
24 | CCc1ccc2ncn(Cc3ncc[nH]3)c(=O)c2c1 | 15.2%
25 | CCCc1cc(=O)[nH]c(-c2ccccc2CN(C)CCC(C)C)n1 | 36.6%
26 | c1ccc(-n2nc(CNC3CCc4ncnn4C3)c3c2CCC3)cc1 (stereo not drawn) | 33.25%
27 | COCC1CN(Cc2ccoc2)Cc2nn(C)cc21 (stereo not drawn) | 24.1%
28 | O=C(CCc1ccc(Br)cc1)NCCc1nnc[nH]1 | -7.12%
29 | CC(SCC(=O)NC(N)=O)c1ccccc1F (stereo not drawn) | 24.7%
30 | Cc1ccc(C(=O)N(C)Cc2ccc3c(c2)OCCO3)c(=O)[nH]1 | -11.6%
31 | CCCn1ncc(CN2C[C@@H]3CCCN3C[C@H]2CCSC)c1C | 37.6%
32 | O=C(NCC1CC1)C1CCC2(CCN(C(=O)c3ccco3)CC2)O1 (stereo not drawn) | -25.8%
33 | CCc1nnc(NC(=O)c2ccc(C3CCCN3CC(C)C)s2)s1 (stereo not drawn) | 15.9%
34 | CSc1ncccc1C(=O)NCc1ccc(N(C)C)cc1 | -25.1%
35 | CC(C)N1c2sc(-c3ccsc3)nc2CC1C(=O)NC1CC1 (stereo not drawn) | 26.5%
36 | C1CC(NCc2nnc(C3CC3)o2)CN(Cc2noc(C3CC3)n2)C1 (stereo not drawn) | -19.9%
37 | CCNC(=O)C(C)NC(=O)Nc1ccccc1SCC (stereo not drawn) | 5.17%
38 | Cn1ccc(C(=O)NC2CCC23CCN(Cc2ccc(F)cc2)CC3)c1 (stereo not drawn) | -9.02%
39 | CCc1noc(CNC2CCCN(Cc3noc(C4CC4)n3)C2)n1 (stereo not drawn) | -6.14%
40 | Cc1cc(C)n(CCN2CCN(C(=O)c3ccc(Br)o3)CC2)n1 | -13.3%

Row | Compound | INHIBITION
41 | c1cnc(N2CCOCC3(CNCCO3)C2)nc1 (stereo not drawn) | 22.2%
42 | Cc1n[nH]c(C2CN(C(=O)COCC(F)(F)F)CCO2)n1 (stereo not drawn) | 32.2%
43 | CCc1ccc(CNC(=O)c2ccc(N3CCOC3=O)cc2)s1 | 78.2%
44 | O=C(O)C1(Cc2cccc(-c3ccc(F)cc3)c2)CCOCC1 | -22.6%
45 | COC(=O)c1ccoc1CN(C)Cc1cc(OC)c(OC)cc1C | 7.43%
46 | Cc1ccc(-c2ccnc(N(C)CC3CCCN3C)n2)c(C)n1 (stereo not drawn) | 10.6%
47 | Cc1ccc(N2CC(c3nccc(C)n3)C2)nn1 | 19.64%
48 | N#Cc1ccc(C(=O)N2CC[C@H]3[C@@H]2CCC(=O)N3c2cccnc2)cc1 | 23.9%
49 | CS(=O)(=O)N1CCCC1CS(=O)(=O)c1ccccc1 (stereo not drawn) | 66.9%
50 | CC(NC(=O)N1CCC(CC(N)=O)CC1)c1csc2ccccc12 (stereo not drawn) | 27.7%
51 | CN(C)C(=O)CN1CCC2(COCc3cnc(N4CCOCC4)nc32)C1 (stereo not drawn) | 19.4%
52 | Cn1cnc2c1C(COCC1CCOCC1)CN(c1ncccn1)C2 (stereo not drawn) | 33.4%
53 | COCCNC(=O)c1cc2c(nc1O)CC(c1cccs1)CC2=O (stereo not drawn) | 55.2%
54 | O=C(c1cccc(F)c1F)N1CCn2c(nnc2C(F)(F)F)C1 | 34.6%
55 | COc1cc2c(cc1CN1CCc3sccc3C1C)OCCO2 (stereo not drawn) | 40.6%
56 | Cc1ccc(C(=O)N2CCC3(CCC(=O)N(CC(N)=O)C3)CC2)cc1 | 36.8%
57 | CCC(C)N(CCOC)Cc1nc2c(cnn2C)c(=O)[nH]1 (stereo not drawn) | 14.22%
58 | CCc1nnc(CN(C)CC2CCCCC2)o1 | 61.1%
